Assay results from PubChem BioAssay (NCATS).
Results filed as inconclusive are left out. Entries that show only a call come without a potency. Active and inactive are the calls of the source. The call rests on the fitted dose curve; in most records, active means well fitted cell-killing curve with a large enough effect; inconclusive means small, poorly fitted or top-dose-only effect, or effect the other way; inactive means flat fitted curve, though single readings scatter.

Tests used:
Experiment in all cases: Primary qHTS to identify gynecologic anti-cancer compounds using libraries of approved drugs and bioactive compounds (AID 1345084); further: nearly all actives have a fitted effect of over 55% in size
C33A = conditions: Gynecologic cancer cell panel viability, ATPlite luminescence, 48 h; series mostly up to 57.5 µM
In short: (§1)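 Cytotoxicity screen measuring ATP content by luciferase luminescence. Each compound is applied at five concentrations for 48 h at 37 C with 5% CO2.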

CASKI = conditions: Gynecologic cancer cell panel viability, ATPlite luminescence, 48 h; series mostly up to 57.5 µM
In short: as §1

Es-2 = conditions: Gynecologic cancer cell panel viability, ATPlite luminescence, 48 h; series mostly up to 57.5 µM
In short: as §1

HeLa = conditions: Gynecologic cancer cell panel viability, ATPlite luminescence, 48 h; series mostly up to 57.5 µM
In short: as §1

Hek293T = conditions: Gynecologic cancer cell panel viability, ATPlite luminescence, 48 h, control line for the selectivity index; series mostly up to 57.5 µM
In short: as §1

JEG-3 = conditions: Gynecologic cancer cell panel viability, ATPlite luminescence, 48 h; series mostly up to 57.5 µM
In short: as §1

OV90 = conditions: Gynecologic cancer cell panel viability, ATPlite luminescence, 48 h; series mostly up to 57.5 µM
In short: as §1

PA-1 = conditions: Gynecologic cancer cell panel viability, ATPlite luminescence, 48 h; series mostly up to 57.5 µM
In short: as §1

SKOV3 = conditions: Gynecologic cancer cell panel viability, ATPlite luminescence, 48 h; series mostly up to 57.5 µM
In short: as §1

Tov-21-G = conditions: Gynecologic cancer cell panel viability, ATPlite luminescence, 48 h; series mostly up to 57.5 µM
In short: as §1

Tov112D = conditions: Gynecologic cancer cell panel viability, ATPlite luminescence, 48 h; series mostly up to 57.5 µM
In short: as §1

CAOV3 = conditions: Gynecologic cancer cell panel viability, ATPlite luminescence, 48 h; series mostly up to 57.5 µM
In short: as §1
Potency means the concentration at half of the fitted maximal effect.

| SMILES | Potency (C33A) | Potency (CASKI) | Potency (Es-2) | Potency (HeLa) | Potency (Hek293T) | Potency (JEG-3) | Potency (OV90) | Potency (PA-1) | Potency (SKOV3) | Potency (Tov-21-G) | Potency (Tov112D) | Potency (CAOV3) |
| --- | --- | --- | --- | --- | --- | --- | --- | --- | --- | --- | --- | --- |
| COC(=O)C[C@H]1[C@]2(C)C3=C(C)[C@H](c4ccoc4)C[C@H]3O[C@@H]2[C@H](O)C2[C@](C)(C(=O)OC)C=CC(=O)[C@@]21C (some centres undefined) | inactive | inactive | inactive | inactive | inactive | inactive | inactive | inactive | inactive | inactive | inactive | – |
| C=C1C(=O)O[C@@H]2C=C(COC(C)=O)CC/C=C(\CO)CC[C@@H]12 | inactive | inactive | inactive | inactive | inactive | inactive | inactive | inactive | inactive | inactive | inactive | – |
| C=C(C(=O)O)[C@@H]1CC=C(CCC(C)=O)[C@@H](C)CC1 | inactive | inactive | inactive | inactive | inactive | inactive | inactive | inactive | inactive | inactive | inactive | – |
| COC1=CC(=O)C=C(C)C12Oc1c(Cl)c(OC)cc(OC)c1C2=O (centres undefined) | inactive | inactive | inactive | inactive | inactive | inactive | inactive | inactive | inactive | inactive | inactive | – |
| COc1cc(C2OC(c3ccc(OC)c(OC)c3)C(C)C2C)ccc1O (centres undefined) | inactive | inactive | inactive | inactive | inactive | inactive | inactive | inactive | inactive | inactive | inactive | – |
| CC(=O)O[C@@H]1C[C@@]23C[C@@]24CC[C@H](O[C@@H]2OC[C@H](O)[C@H](O)[C@H]2O)C(C)(C)[C@@H]4CC[C@H]3[C@]2(C)[C@@H](O)C34O[C@H](C[C@@H](C)[C@@H]3[C@@]12C)[C@@H](C(C)(C)O)O4 | inactive | inactive | inactive | inactive | inactive | inactive | inactive | inactive | inactive | inactive | inactive | – |
| Cc1cc(OCCCS(C)(=O)=O)cc(C)c1-c1cccc(COc2ccc(C3=CC(=O)NS3=O)cc2)c1 (centres undefined) | inactive | – | inactive | – | inactive | inactive | – | – | inactive | inactive | inactive | inactive |
| COC(=O)C1=COC(O[C@@H]2O[C@H](CO[C@@H]3O[C@H](COC(=O)/C=C\c4ccc(O)cc4)[C@@H](O)[C@H](O)[C@H]3O)[C@@H](O)[C@H](O)[C@H]2O)C2C(CO)=CCC12 (some centres undefined) | inactive | – | – | – | – | – | inactive | – | – | – | – | inactive |
| CN(C)C(=O)NC1(c2ccccc2)CCN(CCC[C@]2(c3ccc(Cl)c(Cl)c3)CCCN(C(=O)c3ccccc3)C2)CC1 | inactive | – | – | inactive | – | inactive | – | – | – | – | inactive | 20 µM (active) |
| COc1cc2nc(N3CCN(C(=O)COc4c(OC)cccc4C(C)C)CC3)nc(N)c2cc1OC | inactive | inactive | inactive | inactive | inactive | inactive | inactive | inactive | inactive | inactive | inactive | – |
| O=C(Nc1nc2cc(C(F)(F)F)cc(NC3CC3)n2n1)c1cccnc1 | inactive | – | – | 12.6 µM (active) | – | 10 µM (active) | inactive | 7.08 µM (active) | – | – | 7.94 µM (active) | inactive |
| COc1ccc(-c2ccccc2)cc1NS(=O)(=O)c1cc(Cl)cc(Cl)c1O | inactive | – | – | – | – | – | – | – | inactive | – | – | inactive |
| CN(C)c1ccc(NC(=O)NS(=O)(=O)c2ccc(Cl)cc2)cc1 | inactive | inactive | inactive | inactive | inactive | inactive | inactive | inactive | inactive | inactive | inactive | – |
| CC1CCC(=O)CC(SCC(O)C(=O)O)CCC(=O)O1 (centres undefined) | inactive | inactive | inactive | inactive | inactive | inactive | inactive | inactive | inactive | inactive | inactive | – |
| O=C(NCCCN1CCC2(CC1)OCc1ccccc12)[C@H]1CCCN1Cc1ccccc1 | inactive | inactive | inactive | inactive | inactive | inactive | inactive | inactive | inactive | inactive | inactive | – |
| CC(C)[C@@H](c1ccc(C(F)(F)F)cc1CN(Cc1cc(C(F)(F)F)cc(C(F)(F)F)c1)c1nnn(C)n1)N1CCC(C(=O)O)CC1 | inactive | inactive | inactive | inactive | inactive | inactive | inactive | inactive | inactive | inactive | inactive | – |
| CN(C)c1cccc(Oc2cnc(Nc3cccc(O)c3)nc2)c1 | inactive | – | – | inactive | inactive | inactive | inactive | inactive | inactive | – | inactive | inactive |
| COC1=CC(=O)C[C@@H](C)[C@@]12Oc1c(Cl)c(OC)cc(OC)c1C2=O | inactive | – | inactive | – | – | – | inactive | – | – | – | 0.1 µM (active) | inactive |

| SMILES | Potency (C33A) | Potency (CASKI) | Potency (Es-2) | Potency (HeLa) | Potency (Hek293T) | Potency (JEG-3) | Potency (OV90) | Potency (PA-1) | Potency (SKOV3) | Potency (Tov-21-G) | Potency (Tov112D) | Potency (CAOV3) |
| --- | --- | --- | --- | --- | --- | --- | --- | --- | --- | --- | --- | --- |
| CC(=O)OC1C(=O)C2C3OCC4=C3[C@@](C)(CC[C@@H]4O)CC[C@]2(C)[C@H]1C(C)C (some centres undefined) | inactive | inactive | inactive | inactive | inactive | inactive | inactive | inactive | inactive | inactive | inactive | – |
| O=C(NCc1nc2ccccc2c(=O)n1-c1ccc(F)cc1)Nc1ccc(Cl)c(C(F)(F)F)c1 | inactive | inactive | inactive | inactive | inactive | inactive | inactive | inactive | inactive | inactive | inactive | – |
| CN(C)C(=O)C(=O)c1cn(C)c2cc(Cl)c(C(=O)N3CCC(Cc4ccc(F)cc4)CC3)cc12 | inactive | inactive | inactive | inactive | inactive | inactive | inactive | inactive | inactive | inactive | inactive | – |
| CC(=O)O[C@H]1C[C@H](OC(C)=O)[C@]2(C)[C@H](CC[C@@]34O[C@@H]3C3=C(C)C(=O)O[C@@H]3C[C@H]42)C1(C)C | inactive | inactive | inactive | inactive | inactive | inactive | inactive | inactive | inactive | inactive | inactive | – |
| CC(=O)OC1CC2(C)C(CCC(C)C23Cc2c(O)cc(CO)c(C=O)c2O3)C(C)(C)C1O (centres undefined) | inactive | inactive | inactive | inactive | inactive | inactive | inactive | inactive | inactive | inactive | inactive | – |
| CN1CCC(NC(=O)c2cc(-c3c(O)cc(O)cc3Oc3ccc([N+](=O)[O-])cc3)on2)CC1 | 0.708 µM (active) | – | – | inactive | 1 µM (active) | – | – | 0.794 µM (active) | 1.58 µM (active) | 0.562 µM (active) | – | 0.398 µM (active) |
| Cn1ncnc1[C@H]1c2n[nH]c(=O)c3cc(F)cc(c23)N[C@@H]1c1ccc(F)cc1 | inactive | – | – | inactive | inactive | – | inactive | 1 µM (active) | inactive | inactive | – | inactive |
| CC(C)(O)C1Cc2c(ccc(C(=O)CCc3ccccc3)c2O)O1 (centres undefined) | 11.2 µM (active) | – | – | 10 µM (active) | 11.2 µM (active) | inactive | 11.2 µM (active) | 12.6 µM (active) | – | 12.6 µM (active) | 10 µM (active) | 10 µM (active) |
| CC(=O)O[C@@]12CO[C@@H]1C[C@H](O)[C@@]1(C)C(=O)[C@H](O)C3=C(C)[C@@H](OC(=O)[C@H](O)[C@@H](NC(=O)OC(C)(C)C)c4ccccc4)C[C@@](O)([C@@H](OC(=O)c4ccccc4)C12)C3(C)C (some centres undefined) | inactive | – | – | – | – | inactive | inactive | – | – | – | inactive | inactive |
| COC(=O)c1ccc(N2CCN(C)CC2)c(NC(=O)c2cccc(OC)c2)c1 | inactive | inactive | inactive | inactive | inactive | inactive | inactive | inactive | inactive | inactive | inactive | – |
| C/C1=C\[C@@H](C)C[C@@H](C)[C@@H](Cc2cnco2)OC(=O)/C(C)=C/[C@@H](C)C[C@@H](C)[C@@H](Cc2cnco2)OC1=O | inactive | – | – | inactive | – | inactive | inactive | inactive | – | inactive | – | inactive |
| CC(C)NCCCn1c(Sc2cc3c(cc2I)OCO3)nc2c(N)ncnc21 | 1.58 µM (active) | – | – | inactive | – | – | 0.398 µM (active) | – | 2 µM (active) | 0.501 µM (active) | 0.891 µM (active) | 1.58 µM (active) |
| Cc1ccc(O)cc1Nc1ccnc(Nc2cccc(C(N)=O)c2)n1 | inactive | – | – | – | – | inactive | – | – | – | 10 µM (active) | – | inactive |
| COc1ccc([C@H]2Cc3cccc(O)c3C(=O)O2)cc1OC | inactive | inactive | inactive | inactive | inactive | inactive | inactive | inactive | inactive | inactive | inactive | – |
| COC(=O)CC1OC(C)C2=C(O)c3c(O)cccc3C(=O)C23OC13 (centres undefined) | 12.6 µM (active) | – | 10 µM (active) | – | 10 µM (active) | – | 10 µM (active) | 3.98 µM (active) | – | 6.31 µM (active) | 6.31 µM (active) | 3.55 µM (active) |
| CCCC1(CCC)CCC2(CCN(CCCN(CC)CC)C2)CC1 | 6.31 µM (active) | 8.91 µM (active) | 10 µM (active) | 7.08 µM (active) | 8.91 µM (active) | 5.62 µM (active) | 7.08 µM (active) | 5.01 µM (active) | 7.94 µM (active) | 6.31 µM (active) | – | – |
| COc1cc2c(c(OC)c1CC=C(C)C)C[C@H](c1ccc(O)c(CC=C(C)C)c1O)CO2 | inactive | inactive | inactive | inactive | inactive | inactive | inactive | inactive | inactive | inactive | inactive | – |
